These results are taken from PubChem BioAssay (NCI).

Test [1] can be described thus: NCI Yeast Anticancer Drug Screen. Data for the rad50 strain (AID 155).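 Note: 0% = growth of vehicle-only cultures of the same strain.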 The following applies: S. cerevisiae rad50 strain growth inhibition, hits give high values. In short, it runs like this: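 Yeast carrying a defined DNA repair defect were exposed to test compounds, and growth was compared with vehicle-treated controls to give percent inhibition.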
Test [2] can be described thus: NCI Yeast Anticancer Drug Screen. Data for the mec2-1 strain (AID 157). The following applies: S. cerevisiae mec2-1 strain, hits give high values. In short, it runs like this: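 Each compound was tested on mec2-1 yeast, a strain altered in DNA damage repair or cell cycle control. Growth inhibition is reported relative to vehicle.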
A short description of test [3]: NCI Yeast Anticancer Drug Screen. Data for the sgs1 mgt1 strain (AID 161).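 Note: 0% = growth of cultures given vehicle only.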 The following applies: S. cerevisiae sgs1 mgt1 strain, hits give high values. The method in brief: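 Genetically altered yeast, compound exposure, growth inhibition relative to vehicle.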
Test [4] in a line: NCI Yeast Anticancer Drug Screen. Data for the cln2 rad14 strain (AID 165).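 Note: 0% = growth equal to vehicle treated cultures.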 The following applies: S. cerevisiae cln2 rad14 strain, hits give high values. The method in brief: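 Test compounds were added to cln2 rad14 yeast cultures; inhibition of growth was then determined by comparison with vehicle treatment.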
A short description of test [5]: NCI Yeast Anticancer Drug Screen. Data for the bub3 strain (AID 167). The following applies: S. cerevisiae bub3 mutant strain, hits give high values. The method in brief:
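Compounds were applied to a genetically altered yeast strain carrying a cell-cycle control defect. Growth inhibition was scored against vehicle-treated controls.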

Test [6] in a line: NCI Yeast Anticancer Drug Screen. Data for the mlh1 rad18 strain (AID 175). The following applies: S. cerevisiae mlh1 rad18 strain growth inhibition, hits give high values. In short, it runs like this: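 Inhibition values reflect reduced growth of mutant yeast versus vehicle-treated controls following compound exposure; the mutations affect DNA damage repair.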
Where [7] appears, read: at 5.0 µM (retest, dose inferred, filed as 0.5).
The mark [8] stands for this setting: at 50.0 µM (retest, dose inferred, filed as 5.0).

About 79,000 compounds went through this panel and 15% of them were active in at least one assay; those are over-represented in the sample as a whole. Values without a mark were called inactive. Calls of active or inactive are those of the source. Cut-off read from the data, not from the text of the source: active = growth inhibition above about 70%; inactive = the rest.

`Cc1nn(-c2ccc(S(=O)(=O)[O-])cc2)c([O-])c1N=[N+](C)c1ccc(-c2ccc(N=Nc3ccc4c(S(=O)(=O)[O-])cc(S(=O)(=O)[O-])c(N)c4c3[O-])c([O-])c2)cc1[O-].[Cu+2].[Cu+2].[Na+]`: the growth inhibition is 6% in test [1] (setting [7]); -15% in test [1] (setting [8]); -26.5% in test [1] (at 50.0 µM); -3% in test [2] (setting [7]); -17% in test [2] (setting [8]); 18.9% in test [2] (at 50.0 µM). The growth inhibition in test [3] (setting [7]) is 6%; in test [3] (setting [8]), -15%; in test [3] (at 50.0 µM), -19.4%; in test [4] (setting [7]) it was -7%; in test [4] (setting [8]), -28%; in test [4] (at 50.0 µM), 64.5%. For the same molecule, the growth inhibition in test [5] (setting [7]) was -9%; in test [5] (setting [8]) it was -11%; in test [5] (at 50.0 µM), -60.1%; in test [6] (setting [7]) it was -9%; in test [6] (setting [8]) it was -4%; in test [6] (at 50.0 µM) it was 17.6%.
Turning to `CC1=C(C(=O)Nc2cccc3ccccc23)C(c2cccc([N+](=O)[O-])c2)C(C(=O)Nc2cccc3ccccc23)=C(C)N1`, the growth inhibition in test [1] (setting [7]) is 27%; in test [1] (setting [8]) it was 40%; in test [1] (at 50.0 µM), 76.2% (active); in test [2] (setting [7]) it was 22%; in test [2] (setting [8]), 50%; in test [2] (at 50.0 µM), 60.2%. In addition, the growth inhibition is 7% in test [3] (setting [7]); 32% in test [3] (setting [8]); 77.1% (active) in test [3] (at 50.0 µM); -3% in test [4] (setting [7]); 14% in test [4] (setting [8]); 70.6% (active) in test [4] (at 50.0 µM). The growth inhibition in test [5] (setting [7]) is 34%; in test [5] (setting [8]), 58%; in test [5] (at 50.0 µM), 81.5% (active); in test [6] (setting [7]) it was -22%; in test [6] (setting [8]), 23%; in test [6] (at 50.0 µM), 88.1% (active).
For the molecule `CCC[CH2][Sn]1([CH2]CCC)[O]CC([CH2][Sn]([c]2ccccc2)([c]2ccccc2)[c]2ccccc2)[O]1` (configuration not stated), the growth inhibition is 100% (active) in test [1] (setting [7]); 100% (active) in test [1] (setting [8]); 90.3% (active) in test [1] (at 50.0 µM); 97% (active) in test [2] (setting [7]); 97% (active) in test [2] (setting [8]); 91.7% (active) in test [2] (at 50.0 µM). In addition, the growth inhibition in test [3] (setting [7]) is 99% (active); in test [3] (setting [8]) it was 99% (active); in test [3] (at 50.0 µM), 90.8% (active); in test [4] (setting [7]), 99% (active); in test [4] (setting [8]), 99% (active); in test [4] (at 50.0 µM), 91.7% (active). In addition, the growth inhibition is 97% (active) in test [5] (setting [7]); 97% (active) in test [5] (setting [8]); 91.3% (active) in test [5] (at 50.0 µM); 98% (active) in test [6] (setting [7]); 98% (active) in test [6] (setting [8]); 89% (active) in test [6] (at 50.0 µM).
Take `c1c[n+](CCC2CCCCC2)ccn1`: the growth inhibition was -15% in test [1] (setting [7]); 6% in test [1] (setting [8]); 89% (active) in test [1] (at 50.0 µM); -14% in test [2] (setting [7]); -23% in test [2] (setting [8]); 97% (active) in test [2] (at 50.0 µM). The growth inhibition in test [3] (setting [7]) was -33%; in test [3] (setting [8]), -21%; in test [3] (at 50.0 µM) it was 94.3% (active); in test [4] (setting [7]), -26%; in test [4] (setting [8]), 10%; in test [4] (at 50.0 µM), 73.1% (active). For the same molecule, the growth inhibition in test [5] (setting [7]) is -6%; in test [5] (setting [8]), 28%; in test [5] (at 50.0 µM) it was 63.7%; in test [6] (setting [7]) it was -28%; in test [6] (setting [8]) it was 3%; in test [6] (at 50.0 µM) it was 69.5%.
Regarding `O=[N+]([O-])c1ccc(CC(c2ccc([N+](=O)[O-])cc2)(c2ccc([N+](=O)[O-])cc2)c2ccc([N+](=O)[O-])cc2)cc1`, the growth inhibition in test [1] (setting [7]) was 2%; in test [1] (setting [8]), -3%; in test [1] (at 50.0 µM), 5.05%; in test [2] (setting [7]) it was 1%; in test [2] (setting [8]), 1%; in test [2] (at 50.0 µM), 12.6%. The growth inhibition was 1% in test [3] (setting [7]); -16% in test [3] (setting [8]); -19.3% in test [3] (at 50.0 µM); 5% in test [4] (setting [7]); -20% in test [4] (setting [8]); 8.7% in test [4] (at 50.0 µM). In addition, the growth inhibition in test [5] (setting [7]) was 5%; in test [5] (setting [8]), 4%; in test [5] (at 50.0 µM), 41%; in test [6] (setting [7]), 0%; in test [6] (setting [8]), 1%; in test [6] (at 50.0 µM), 26.9%.
Consider `Cc1ccc(N=Nc2ncccc2O)cc1C`, for which the growth inhibition is -157% in test [1] (setting [7]); 95% (active) in test [1] (setting [8]); 98.8% (active) in test [1] (at 50.0 µM); -49% in test [2] (setting [7]); 95% (active) in test [2] (setting [8]); 98.2% (active) in test [2] (at 50.0 µM). Moreover, the growth inhibition in test [3] (setting [7]) is -67%; in test [3] (setting [8]), 95% (active); in test [3] (at 50.0 µM) it was 98.4% (active); in test [4] (setting [7]), -64%; in test [4] (setting [8]), 93% (active); in test [4] (at 50.0 µM), 87.4% (active). The growth inhibition in test [5] (setting [7]) is -85%; in test [5] (setting [8]) it was 96% (active); in test [5] (at 50.0 µM), 97.7% (active); in test [6] (setting [7]), -121%; in test [6] (setting [8]), 95% (active); in test [6] (at 50.0 µM), 98.2% (active).
On to `C=CCOC(=O)SC(=S)OCN(C)C`, for which the growth inhibition was 3% in test [1] (setting [7]); 98% (active) in test [1] (setting [8]); 99.2% (active) in test [1] (at 50.0 µM); -3% in test [2] (setting [7]); 99% (active) in test [2] (setting [8]); 99.4% (active) in test [2] (at 50.0 µM). Also, the growth inhibition was 1% in test [3] (setting [7]); 99% (active) in test [3] (setting [8]); 99.4% (active) in test [3] (at 50.0 µM); 4% in test [4] (setting [7]); 99% (active) in test [4] (setting [8]); 98.6% (active) in test [4] (at 50.0 µM). Besides, the growth inhibition was -1% in test [5] (setting [7]); 98% (active) in test [5] (setting [8]); 99.3% (active) in test [5] (at 50.0 µM); 1% in test [6] (setting [7]); 99% (active) in test [6] (setting [8]); 99.1% (active) in test [6] (at 50.0 µM).
Consider `CC(C)(C)C1CCC2c3c([nH]c4ccccc34)C3C(=O)N(c4ccc(C(=O)O)cc4)C(=O)C3C2C1` (configuration not stated), for which the growth inhibition is 98% (active) in test [1] (setting [7]); 98% (active) in test [1] (setting [8]); 96.3% (active) in test [1] (at 50.0 µM); 99% (active) in test [2] (setting [7]); 99% (active) in test [2] (setting [8]); 99.2% (active) in test [2] (at 50.0 µM). Also, the growth inhibition in test [3] (setting [7]) was 99% (active); in test [3] (setting [8]), 99% (active); in test [3] (at 50.0 µM) it was 98.5% (active); in test [4] (setting [7]) it was 89% (active); in test [4] (setting [8]) it was 98% (active); in test [4] (at 50.0 µM) it was 99.4% (active). Moreover, the growth inhibition in test [5] (setting [7]) was 74% (active); in test [5] (setting [8]), 99% (active); in test [5] (at 50.0 µM), 99.3% (active); in test [6] (setting [7]), 97% (active); in test [6] (setting [8]), 99% (active); in test [6] (at 50.0 µM) it was 98.8% (active).
In the case of `CC1CCC2(NC1)OC1CC3[C@@H]4CC=C5C=CCC[C@]5(C)C4CC[C@]3(C)C1C2C` (some centres not stated), the growth inhibition is -16% in test [1] (setting [7]); 97% (active) in test [1] (setting [8]); 90.8% (active) in test [1] (at 50.0 µM); 4% in test [2] (setting [7]); 99% (active) in test [2] (setting [8]); 93.1% (active) in test [2] (at 50.0 µM). Besides, the growth inhibition in test [3] (setting [7]) was -4%; in test [3] (setting [8]), 98% (active); in test [3] (at 50.0 µM), 91.6% (active); in test [4] (setting [7]), 6%; in test [4] (setting [8]) it was 97% (active); in test [4] (at 50.0 µM), 90.9% (active). Also, the growth inhibition is -33% in test [5] (setting [7]); 98% (active) in test [5] (setting [8]); 90.8% (active) in test [5] (at 50.0 µM); -10% in test [6] (setting [7]); 97% (active) in test [6] (setting [8]); 89.1% (active) in test [6] (at 50.0 µM).
